Consider 57 compounds from PubChem BioAssay AID652017 (The Scripps Research Institute Molecular Screening Center, 2013).

Structures are written as SMILES. Among all 370,000 compounds or so, about 3,800 (1%) were called active. Cut-off read from the data, not from the text of the source: active = activation above about 7.8%; inactive = the rest. For the sample, actives were picked, then their nearest neighbours and some compounds at random.

The nature of the test: SMARCA2 (BRM) function activators, primary screen, cell-based, luminescence, high throughput (AID 652017).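 Note: 0% = vehicle wells and 100% = reference activator wells.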 As to conditions: MG213 cells, MMTV-luciferase reporter, dexamethasone, overnight; at 9.1 µM; active compounds read high. For orientation: Reporter assays use an easily measured gene product as a stand-in for the process of interest.
`O=C(OC12CCCN(C1)/C(=C/c1ccccc1)C2)c1ccco1` (configuration not stated): the activation is -4.02% (inactive).
The result for `C=CCN1C(=O)[C@H](CC(=O)NCCCN2CCCC2=O)[C@@]2(C(=O)OCC)CCCC=C12` reads -0.89% (inactive).
With `CCCCOCCCNC(=O)C[C@H]1C[C@@]2(C(=O)OC)C(=C[C@H](C(C)(C)C)O[C@@H]2C)N(CCc2ccc(OC)c(OC)c2)C1=O` the figure was -1.39% (inactive); with `CC(C)Cc1nnc(NC(=O)CCC(=O)Nc2ccc3cn[nH]c3c2)s1`, -4% (inactive); with `O=C(C1CCCN1S(=O)(=O)c1ccccc1)N1CCc2ccccc2C1` (configuration not stated), -4.12% (inactive).
The result for `Cc1ccc(C2=CCN(C)C(=O)N2c2ccc(Cl)cc2)cc1` reads 1.89% (inactive); that for `CCCCn1nnnc1C(c1cc2ccccc2o1)N(C)Cc1ccc(Cl)c(Cl)c1` (configuration not stated), 8.8% (active); that for `O=C(Nc1ccc2nc3n(c(=O)c2c1)CCCC3)c1ccc(Cl)nc1`, -1.5% (inactive).
As for `Cc1ccc(-c2nc(C3CCCN(S(=O)(=O)c4ccc(Br)s4)C3)no2)cc1` (configuration not stated), the activation was -5.3% (inactive).
For the compound `CO/N=C/CC(=O)c1ccc(OC)cc1`, the activation was 4.21% (inactive).
The result for `CC(=O)Nc1ccc(OC[C@@H](O)CN2CCC(C(O)(c3ccccc3)c3ccccc3)CC2)cc1` reads -1.46% (inactive); that for `COC(=O)[C@H](CCSC)NC(=O)Nc1ccc(OC)cc1`, 0.38% (inactive); that for `O=C(OCC(=O)c1cccs1)C1=COCCO1`, 8.48% (active).
With `O=C(CCCCCCCC(=O)N1CCCCC1)N1CCCCC1` the figure was -4.31% (inactive); with `CCn1c2ccccc2c2cc(NC(=O)CSc3nnc(-c4ccccc4)n3-c3ccc(C)cc3)ccc21`, -2.83% (inactive).
For `COc1ccccc1C(=O)N1CCNC(=O)C1CC(=O)Nc1ccc(Cl)cc1` (configuration not stated), the activation is -0.22% (inactive).
For the compound `COC(=O)C[C@@H]1CC[C@@H]2[C@H](COc3ccc(NC(=O)c4cccc(F)c4)cc3C(=O)N2C)O1`, the activation was -3.28% (inactive).
With `COc1ccc(Cn2cccc(NC(=O)Nc3ccc(C#N)cc3)c2=O)cc1` the figure was -4.78% (inactive); with `CCOC(=O)CSc1nc(C)cc2c1C(=O)OC2`, -2.43% (inactive); with `C=CCn1c(SCC(N)=O)nnc1-c1ccccc1OC`, -5.95% (inactive).
Turning to `Cc1ccnc(NC(=O)C2CCN(S(=O)(=O)c3c(C)c(C)cc(C)c3C)CC2)c1`, the activation is 9.5% (active).
As for `COP(=O)(O)CNC(=O)OCc1ccccc1`, the activation was -0.59% (inactive).
With `CCCCN(CC)C(=S)Nc1ccc2nc3n(c(=O)c2c1)CCCCC3` the figure was -4.18% (inactive); with `CCCCn1nnnc1C(c1ccccc1)N1CCN(c2ccccc2OC)CC1` (configuration not stated), -1.13% (inactive).
With `CCC(=O)c1c[nH]c(C(=O)NCC2CCCO2)c1` (configuration not stated) the figure was 1.33% (inactive).
With `O=C(Nc1ccc(NC(=O)c2cccs2)cn1)c1ccco1` the figure was 9.66% (active); with `c1csc(-c2nnc(SCc3nc4ccccc4[nH]3)o2)c1`, -0.75% (inactive).
Regarding `CCOC(=O)c1nnn2c1nc(N1CCN(c3ccccc3)CC1)c1ccccc12`, the activation was -2.86% (inactive).
For the compound `CCC(=O)Nc1ccc2c(c1)C(=O)N(C)[C@H]1CC[C@H](CC(=O)NCCOC)O[C@@H]1CO2`, the activation was -1.86% (inactive).
The result for `O=C(Cc1ccc([N+](=O)[O-])cc1)NCCc1ccc2c(c1)OCO2` reads 4.55% (inactive); that for `O=C(NCc1ccccc1)c1onc(CSc2nc3ccccc3[nH]2)c1C(=O)NCc1ccccc1`, -0.17% (inactive); that for `Cc1ccc(NS(=O)(=O)c2ccc(C(C)C)cc2)cc1S(=O)(=O)N1CCOCC1`, -0.94% (inactive).
The result for `O=C(O)c1cccc(N=NN2CCCCCC2)c1` reads 17.7% (active); that for `Cc1ccc(C2=C/C(=C\c3cccnc3)C(=O)O2)cc1`, 5.23% (inactive); that for `COc1ccc(C(=O)N/N=c2\oc3ccccc3cc2C(N)=O)cc1`, 9.22% (active).
With `Cc1nc2ccc(C(=O)N3CCN(C(=O)C(C)(C)C)CC3)cc2n1C1CCCC1` the figure was -3.37% (inactive); with `CCN1CCC(=NNC(=O)c2ccc(C)c([N+](=O)[O-])c2)CC1`, -0.87% (inactive); with `CCCn1nc(C(=O)NNC(=O)CSCC(=O)Nc2cc(C)on2)c2ccccc2c1=O`, -2.41% (inactive).
With `O=C(NCc1ccccc1Cl)C1CCCO1` (configuration not stated), the activation is -4.52% (inactive).
The result for `C[C@@H](NC(=O)c1ccccc1OCC(=O)Nc1ccc(I)cc1)C(=O)N(C)Cc1ccccc1` reads -3.4% (inactive).
With `CC(C)(C)NC(=O)C(CCc1ccccc1)n1c(=O)c(-c2ccccc2)nc2ccccc21` (configuration not stated) the figure was 17.1% (active); with `COc1ccc(-n2c(SCC(=O)Nc3ccc4c(c3)OCCO4)nnc2-c2ccc(Cl)cc2)cc1`, -0.28% (inactive); with `CCN(CC)CCOC(=O)c1ccc(NC(=O)CNC(=O)c2ccccc2)cc1`, -3.5% (inactive).
On to `CCOC(=O)N1CCN(C(=O)C[C@H]2C[C@@]3(C(=O)OC)C(=C[C@H](C(C)(C)C)O[C@@H]3C)N(Cc3ccc(Cl)cc3Cl)C2=O)CC1`, for which the activation is -4.25% (inactive).
The result for `CC1=NNC(=O)C1CC(=O)N/N=C/c1ccncc1` (configuration not stated) reads -3.81% (inactive); that for `Cc1n[nH]c(=O)nc1N/N=C/c1cccs1`, 9.22% (active).
Consider `COc1ccc(-c2cc(NC=O)c3ncc(-c4cccc(C(=O)N(C)C)c4)n3c2)c(OC)c1`, for which the activation was -4.41% (inactive).
The result for `CC(=O)Oc1ccc(C(=O)Nc2nccs2)cc1` reads 9.12% (active).
The result for `N#CCC[C@H]1CC[C@]2(CCCN(Cc3ccc(Cl)cc3)C2)O1` reads -3.04% (inactive); that for `COc1ccc(CN(C)Cc2nc3cc(OC)c(OC)cc3c(=O)[nH]2)c(OC)c1`, -2.98% (inactive).
With `CCN(CC)C(=O)c1sc2nc(-c3ccccc3)ccc2c1N` the figure was 9.84% (active); with `Cc1ccccc1OCCC(=O)Nc1c(C)n(C)n(-c2ccccc2)c1=O`, -3.07% (inactive); with `Cc1ccc(CSc2nnc(SCC(=O)NN=Cc3cc(Br)ccc3F)s2)cc1`, -6.75% (inactive).
Turning to `COc1ccc(N2CC(C(=O)N[C@@H](C)C(=O)N3CCCCC3)CC2=O)cc1` (some centres not stated), the activation is 1.33% (inactive).
The result for `COc1ccc(C(CNC(=O)c2ccc(S(=O)(=O)Nc3ccccc3F)cc2)N(C)C)cc1` (configuration not stated) reads 8.4% (active); that for `c1ccc(Cc2nn3c(Cn4cnc5ccccc54)nnc3s2)cc1`, -3.67% (inactive); that for `CCCCCCOC(=O)NCC(O)c1ccccc1` (configuration not stated), 11.2% (active).
